42 sequences from publication PMC7819943, “Rice protein-binding microarrays: a tool to detect cis-acting elements near promoter regions in rice” can be followed below.

Over roughly 35,000 sequences, “fluorescence intensity (a.u.)” has its median near 10,000; the highest 2% begin near 52,000. For the sample, the highest values were picked, then their nearest neighbours and some sequences at random.

This assay has as its target T1, OsWOX13 (Oryza sativa, UniProt Q5QMM3 1-267).
T1 sequence: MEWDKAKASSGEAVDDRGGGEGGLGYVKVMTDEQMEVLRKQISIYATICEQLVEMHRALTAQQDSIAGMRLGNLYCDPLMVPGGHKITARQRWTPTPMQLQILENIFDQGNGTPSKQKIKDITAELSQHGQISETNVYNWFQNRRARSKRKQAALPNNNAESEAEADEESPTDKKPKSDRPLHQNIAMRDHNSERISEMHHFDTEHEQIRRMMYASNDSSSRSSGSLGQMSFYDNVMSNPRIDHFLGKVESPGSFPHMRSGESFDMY
The assay is described as follows: protein-binding microarray (RPBM); PBS, 2% BSA, 51.3 ng/ul salmon testes DNA, 50 uM zinc acetate, 200 nM TF, 25 C, 1 h; high values mean tight binding. The note with it: protein: recombinant; tags: N-terminal polyhistidine and DsRed monomer fusion (pET32a); label: CyDye5-dUTP incorporated in the synthesized complementary strand; 3' TTTTT single-stranded linker to array surface; dsDNA, one strand shown. The procedure, abridged: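 Ni–NTA purification followed expression in E. coli BL21-CodonPlus of transcription factors fused N-terminally to a polyhistidine tag and DsRed. At 200 nM in PBS with 2% BSA, salmon testes DNA and 50 µM zinc acetate, the protein was incubated for 1 h at 25 °C with a custom Agilent array that had been primer-extended with Cy5-dUTP and blocked with 2% BSA. After washing, the array was read on an Axon 4000B scanner. The binding signal is per-feature fluorescence intensity in arbitrary units.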
As for “ACTGATAGAATTAGCTCTATGCATAATGCATGGCTGTCTCCGGAGTCACCTAGTGCAG”, the binding signal was 34300 fluorescence intensity (a.u.).
With “AAAGATTGAAACTCTGAACATTTAGGACAACGAACATCATCGGAGTCACCTAGTGCAG” the figure was 14000 fluorescence intensity (a.u.).
With “CAAACAAGCCAGCTCAATCAATCATCGAGCTAGCTGAGCTCGGAGTCACCTAGTGCAG” the figure was 8080 fluorescence intensity (a.u.).
Regarding “CTCTGTAACTATATAATTTCGTGCCAGATCGAAACTATGTCGGAGTCACCTAGTGCAG”, the binding signal was 4040 fluorescence intensity (a.u.).
For “GGTGTGTTTATAATTAATATACAGATTGTGTCACATTGTTCGGAGTCACCTAGTGCAG”, the binding signal was 8600 fluorescence intensity (a.u.).
As for “AGATAATTAAGTATTTTACGTAAAATAAGATAGTATTAATCGGAGTCACCTAGTGCAG”, the figure is 5240 fluorescence intensity (a.u.); as for “CAACTATTATATAAATTGGCTATTATATTAGCTATAGATGCGGAGTCACCTAGTGCAG”, 11400 fluorescence intensity (a.u.); as for “TTTATGATTATATTCGTAATGCTACATAATTTGATATGATCGGAGTCACCTAGTGCAG”, 28100 fluorescence intensity (a.u.).
“AATAAAATAATAATTATATAATTTTAGTAAGATAATTGAACGGAGTCACCTAGTGCAG”: the binding signal was 19200 fluorescence intensity (a.u.).
In the case of “GAGCTATTAGATTGGCTATAGATAAATTAGAGCTAGTAGTCGGAGTCACCTAGTGCAG”, the binding signal was 31600 fluorescence intensity (a.u.).
Turning to “TTATATTAATTGGCTATTAGATTAGCTATAGATAAATTGGCGGAGTCACCTAGTGCAG”, the binding signal was 60400 fluorescence intensity (a.u.).
As for “ATGATTGATCGATCATCAAGCTAAAGATAATGCTATGCAACGGAGTCACCTAGTGCAG”, the binding signal is 55100 fluorescence intensity (a.u.).
With “GATAAATTGACAATATTACCAAAATTTTAGTAAGATTGGCCGGAGTCACCTAGTGCAG” the figure was 64900 fluorescence intensity (a.u.); with “ATATTTGATTAGATCGGTAATGGATGGCTATAACGTATGCCGGAGTCACCTAGTGCAG”, 58500 fluorescence intensity (a.u.).
As for “GTCAATCATTGTTCTATGAGCTAGATGATAAAGATGACAACGGAGTCACCTAGTGCAG”, the figure is 8180 fluorescence intensity (a.u.); as for “TATATATGAGCTATTAGATTGGCTATGGATGAATTGGAGCCGGAGTCACCTAGTGCAG”, 4900 fluorescence intensity (a.u.).
With “TCAAGCTGCTAATCAATTGATATCAACTATATTATGGAAACGGAGTCACCTAGTGCAG” the figure was 14600 fluorescence intensity (a.u.); with “ATCACACCCTAAATTGACTGTATTTGTGCTGAATTTTACACGGAGTCACCTAGTGCAG”, 12300 fluorescence intensity (a.u.); with “CAGCCGGATTGATTGCGTAGCTGTGTGCAAGGCTGGGCGACGGAGTCACCTAGTGCAG”, 35900 fluorescence intensity (a.u.).
Regarding “TGGTTAATTTAGCTTCTCCCCTTTCTCGTGTCCTTAGATTCGGAGTCACCTAGTGCAG”, the binding signal is 10200 fluorescence intensity (a.u.).
For “ATAAAATTAAAGTAAATGTGATACAAACGTGGCATGTTTGCGGAGTCACCTAGTGCAG”, the binding signal is 8490 fluorescence intensity (a.u.).
Turning to “AGACTAATTGAAGCTAGGATATATGATGCAAGGAGAGAGGCGGAGTCACCTAGTGCAG”, the binding signal is 29500 fluorescence intensity (a.u.).
As to “ACCTTAAATTTGTAGTTGATTTTAGGGTTTTCTCATTGAACGGAGTCACCTAGTGCAG”, the binding signal is 27700 fluorescence intensity (a.u.).
With “ATAATAGATTTGGTCAAAATTTATCGAAAACCGATCGAAACGGAGTCACCTAGTGCAG”, the binding signal was 13200 fluorescence intensity (a.u.).
Take “AAATTAAATAACATGTGATTATGGCATACTGTAAGTAGTACGGAGTCACCTAGTGCAG”: the binding signal was 12000 fluorescence intensity (a.u.).
“ACCAAATTAATTTATTAAACATAAAATTGAATATATTTTGCGGAGTCACCTAGTGCAG”: the binding signal was 46500 fluorescence intensity (a.u.).
As for “ATGGACTATTAAATTGACTATAAATGATTTGGAGCTAGTACGGAGTCACCTAGTGCAG”, the binding signal was 22200 fluorescence intensity (a.u.).
As for “TATGAATTGGCTATTAAATTGACTATAAATGATTTAGAGCCGGAGTCACCTAGTGCAG”, the figure is 37200 fluorescence intensity (a.u.); as for “ATAAATGGGCTATTAGATTGACTATAAATGATTTGGAGCCCGGAGTCACCTAGTGCAG”, 57100 fluorescence intensity (a.u.).
For “GAGACCATATCATTGATAGATACATGCATGCATCCTACTACGGAGTCACCTAGTGCAG”, the binding signal is 7660 fluorescence intensity (a.u.).
In the case of “AAGACTAAAGGCTCAATTGATTGGACGGGAGATATGAAAACGGAGTCACCTAGTGCAG”, the binding signal is 9490 fluorescence intensity (a.u.).
With “ATATGATATTTGTCCATCTTAATTGCTTATAAGCTGTATACGGAGTCACCTAGTGCAG” the figure was 5090 fluorescence intensity (a.u.).
Consider “TAATAAATTTGACTAGTTATTCAACTTTGACATAAAATCCCGGAGTCACCTAGTGCAG”, for which the binding signal is 11500 fluorescence intensity (a.u.).
Turning to “GGCCAGTAATTAACCATATTTATCATTTAAACTACTCAGTCGGAGTCACCTAGTGCAG”, the binding signal was 9040 fluorescence intensity (a.u.).
As for “GTAATTGACAACTGACAACCGACAGTTATTGACTCATTCCCGGAGTCACCTAGTGCAG”, the binding signal was 54900 fluorescence intensity (a.u.).
As for “ATTTATGTAATTATCATTTATTTTATTGTAAATTTATTTACGGAGTCACCTAGTGCAG”, the figure is 16300 fluorescence intensity (a.u.).
For “TAGATTGATTGTTACTCCGTACATAACCTTGTCTTCTTCGCGGAGTCACCTAGTGCAG”, the binding signal is 55400 fluorescence intensity (a.u.).
As to “ATTGCTGATTGTCTGTTCTTTTACTTGACATAACCTGAATCGGAGTCACCTAGTGCAG”, the binding signal was 30100 fluorescence intensity (a.u.).
Consider “ACCGTAACCTGATTGATAATTTACTGATTTACTCATTGTTCGGAGTCACCTAGTGCAG”, for which the binding signal was 64700 fluorescence intensity (a.u.).
As for “TTGTTGATAACCGATAATTTGGTAAATTATTGATTTTATTCGGAGTCACCTAGTGCAG”, the figure is 19900 fluorescence intensity (a.u.); as for “ATTTTGGTTTCTGTTATTGACAAAACAACTCACTCATTCCCGGAGTCACCTAGTGCAG”, 3480 fluorescence intensity (a.u.); as for “GGAGTGCAAATTAGTCCGGATTTTACTGAATATTGATAACCGGAGTCACCTAGTGCAG”, 3300 fluorescence intensity (a.u.).
